Experimental findings from PubChem BioAssay (NCATS) are described below.

The target of experiment [1] is Cellular tumor antigen p53 (Homo sapiens) (UniProt P04637). Briefly: Primary qHTS for small molecule compounds that upregulate eGFP-tagged delta133p53alpha (in N-terminal) cells. (AID 2060322).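 Further: series mostly up to about 56 µM; 0% = DMSO vehicle and 100% = reference activator; nearly all actives have a fitted effect of over 75% in size.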 The settings on record: NCI-H358 eGFP-delta133p53alpha fluorescence, 24 h; activation: stronger effect = higher value. Summed up:
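NCI-H358 cells pre-induced 24 h with 10 ng/ml doxycycline to express N-terminal eGFP-delta133p53alpha, then dosed 24 h at 37C without doxycycline; fixed, Hoechst-stained, GFP intensity by laser scanning cytometry, normalized to DMSO (0%) and 57.5 uM 5-azacytidine (100%).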
A general note: qHTS replaces the single test concentration by a dilution series.

Experiment [2] has the same target. Nature of the experiment: Primary qHTS for small molecule compounds that upregulate eGFP-tagged delta133p53alpha (in C-terminal) cells. (AID 2060324).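 Further: 0% = DMSO wells and 100% = 57.5 µM 5-azacytidine.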 Summed up: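 NCI-H358 cells pre-induced 24 h with 100 ng/ml doxycycline to express delta133p53alpha-eGFP, then dosed in doxycycline-free medium for 24 h at 37C. Fixed, Hoechst-stained; GFP intensity by laser scanning cytometry, normalized to DMSO wells.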

In experiment [3] the target is Aldehyde dehydrogenase, mitochondrial (Homo sapiens) (UniProt P05091). Nature of the experiment: qHTS for Inhibitors of the Aldehyde Dehydrogenase Family (ALDH2) Validation screens (AID 2061302; active means well fitted inhibition curve with a large enough effect; title and protocol of this record describe different tests;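 further: plate controls were DMSO vehicle for no effect and maximal DPI positive control response for full effect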).
For experiment [4] the target is unchanged. Nature of the experiment: qHTS for Inhibitors of the Aldehyde Dehydrogenase Family (ALDH2) Confirmatory screens (AID 2061303; active means well fitted inhibition curve with a large enough effect; title and protocol of this record describe different tests; further: nearly all actives have a fitted effect of over 45% in size; further: potency means the concentration at half of the fitted maximal effect).
Experiment [5] is described as follows: qHTS for Inhibitors of the Aldehyde Dehydrogenase Family (ALDH1A2, ALDH1A3, ALDH2, ALDH3A1) (AID 2061307). Further: nearly all actives have a fitted effect of over 50% in size. On Potency: test system not described further here; potency means the concentration at half of the fitted maximal effect.
Experiment [6] deals with Retinaldehyde dehydrogenase 3 (Homo sapiens) (UniProt P47895). Nature of the experiment: qHTS for Inhibitors of the Aldehyde Dehydrogenase Family (ALDH1A3) Confirmatory screens (AID 2061311). Further: nearly all actives have a fitted effect of over 60% in size. Further: potency means the concentration at half of the fitted maximal effect.
The target of experiment [7] is Retinal dehydrogenase 2 (Homo sapiens) (UniProt O94788). Briefly: qHTS for Inhibitors of the Aldehyde Dehydrogenase Family (ALDH1A2) Confirmation screens (AID 2061314). Further: nearly all actives have a fitted effect of over 65% in size. Further: potency means the concentration at half of the fitted maximal effect.
Experiment [8] concerns the target Aldehyde dehydrogenase 1A1 (Homo sapiens) (UniProt P00352). Briefly: qHTS for Inhibitors of the Aldehyde Dehydrogenase Family (ALDH1A1) Confirmatory screens (AID 2061316). Further: nearly all actives have a fitted effect of over 65% in size. Further: potency means the concentration at half of the fitted maximal effect.
Experiment [9] concerns the target Aldehyde dehydrogenase, mitochondrial (Homo sapiens) (UniProt P05091). Briefly: qHTS for Inhibitors of the Aldehyde Dehydrogenase Family (ALDH2) Primary screen (AID 2061308).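 Further: plate controls were vehicle for no effect and reference inhibitor for full effect; nearly all actives have a fitted effect of over 55% in size.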
Experiment [10] has as its target Retinaldehyde dehydrogenase 3 (Homo sapiens) (UniProt P47895). Nature of the experiment: qHTS for Inhibitors of the Aldehyde Dehydrogenase Family (ALDH1A3) Validation screen (AID 2061312). Further: nearly all actives have a fitted effect of over 45% in size. Further: potency means the concentration at half of the fitted maximal effect.
For experiment [11] the target is unchanged. Briefly: qHTS for Inhibitors of the Aldehyde Dehydrogenase Family (ALDH1A3) Primary screen (AID 2061315).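 Further: plate controls were DMSO vehicle for no effect and reference inhibitor for full effect.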
Experiment [12] is described as follows: BET inhibitor-based combinations targeting novel dependencies in MECOM-rearranged (r) AML: OCI-AML3 cell line (AID 2202232).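 Further: series mostly up to about 46 µM; plate controls were DMSO vehicle wells for no effect and wells without cells for full effect; nearly all actives have a fitted effect of over 35% in size.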 The settings on record: Potency: OCI-AML3 viability. The method, boiled down:
(§1)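 A 48 hr incubation preceded viability reading by CellTiter-Glo, with 15 min room-temperature development. Dose series had 11 points; normalization used DMSO and empty wells; AUC was computed and mean-centered per line as Z-AUC.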

Experiment [13] is described as follows: BET inhibitor-based combinations targeting novel dependencies in MECOM-rearranged (r) AML: MV-4-11 cell line (AID 2202233).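 Further: plate controls were DMSO for no effect and blank wells for full effect; nearly all actives have a fitted effect of over 45% in size.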 The method, boiled down: (§2)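 Each compound is tested in an 11-point concentration series against 500 seeded cells/well for 48 hr. The luminescent viability signal is normalized to DMSO and blank wells, then reduced to AUC and a cell-line-centred Z-AUC.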

Experiment [14] can be described thus: BET inhibitor-based combinations targeting novel dependencies in MECOM-rearranged (r) AML: HNT-34 cell line (AID 2202234).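 Further: plate controls were vehicle wells for no effect and cell-free wells for full effect; nearly all actives have a fitted effect of over 35% in size.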 Summed up: as §2
The nature of experiment [15]: BET inhibitor-based combinations targeting novel dependencies in MECOM-rearranged (r) AML: UCSD-AML1 cell line (AID 2202235).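 Further: series mostly up to about 46 µM; plate controls were DMSO vehicle wells for no effect and blank wells for full effect; nearly all actives have a fitted effect of over 40% in size.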 Summed up:
as §2

Experiment [16] in a line: BET inhibitor-based combinations targeting novel dependencies in MECOM-rearranged (r) AML: AML-191 cell line (AID 2202236;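 further: plate controls were vehicle wells for no effect and wells without cells for full effect; nearly all actives have a fitted effect of over 35% in size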). Summed up:
as §1

Experiment [17] in a line: BET inhibitor-based combinations targeting novel dependencies in MECOM-rearranged (r) AML: AML-194 cell line (AID 2202237;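 further: plate controls were vehicle wells for no effect and wells without cells for full effect; nearly all actives have a fitted effect of over 40% in size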). The method, boiled down:
as §1

The nature of experiment [18]: BET inhibitor-based combinations targeting novel dependencies in MECOM-rearranged (r) AML: SET-2 cell line (AID 2202231).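 Further: plate controls were DMSO treated cells for no effect and wells without cells for full effect; nearly all actives have a fitted effect of over 35% in size.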 As to conditions: SET-2 AML cells viability, CellTiter-Glo luminescence, 48 h; viability: stronger effect = lower value, series mostly up to about 46 µM. Summed up: as §1

The structures appear in SMILES notation. Where “and” joins values, the source holds several entries; their conditions need not be identical. Equal values may be shown once. Results filed as inconclusive are left out. Values without a mark were called inactive. Calls of active or inactive are those of the source. Unless noted, the call rests on the fitted dose curve; in most records, active means well fitted curve in the direction sought with a large enough effect; inconclusive means small, poorly fitted or top-dose-only effect, or another doubt; inactive means no such curve, though single readings can be large; an effect the other way counts as inactive or inconclusive.

Cellular tumor antigen p53 (Homo sapiens), sequence (P04637 whole entry, looked up): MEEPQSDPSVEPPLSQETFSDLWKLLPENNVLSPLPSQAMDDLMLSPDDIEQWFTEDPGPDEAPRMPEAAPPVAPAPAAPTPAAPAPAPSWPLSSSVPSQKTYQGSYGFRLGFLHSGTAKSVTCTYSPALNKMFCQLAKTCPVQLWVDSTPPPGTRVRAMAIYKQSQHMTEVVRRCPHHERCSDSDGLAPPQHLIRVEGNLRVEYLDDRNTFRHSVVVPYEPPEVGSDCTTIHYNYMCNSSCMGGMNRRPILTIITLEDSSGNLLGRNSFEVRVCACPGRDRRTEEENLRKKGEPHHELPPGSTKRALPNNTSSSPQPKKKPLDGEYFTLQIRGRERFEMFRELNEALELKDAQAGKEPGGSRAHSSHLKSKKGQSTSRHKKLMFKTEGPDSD

With `c1ccc(C(NCCNC(c2ccccc2)c2ccccc2)c2ccccc2)cc1`, in experiment [1], the activation was -16.9%. Also, the Potency entry in [2], in experiment [3], in experiment [4], in experiment [5], in experiment [6] and in [7] was “inactive” in each case. Moreover, in experiment [8], the Potency result is “inactive”.

As for `N=C(N)c1ccc(N)cc1`, in experiment [1], the activation is -28.3%. Moreover, the Potency entry in [2], in [3], in experiment [4], in experiment [5] and in experiment [7] was “inactive” throughout.

`CC(=O)CCCCn1c(=O)c2c(ncn2C)n(C)c1=O`: the activation in experiment [1] was -15.1% and -0.333% and -11.4%. In addition, the Potency entry in [2], in experiment [3], in experiment [9], in [10] and in experiment [11] was “inactive” each time.

As to `CC(C)NCC(O)COc1cccc2[nH]ccc12` (configuration not stated), the activation in experiment [1] was -9.6% and -5.67% and -6.98%. The Potency result in experiment [2], in [3], in experiment [9], in experiment [10] and in [11] was “inactive” in each case.

Consider `CCc1ccc(/C=C2/SC(=S)NC2=O)cc1`, for which the activation in experiment [1] was -0.0291%. Besides, the Potency result in experiment [2], in [3], in experiment [5], in [6], in [10] and in experiment [7] was “inactive” each time. The Potency entry in [12], in [13], in experiment [14], in [15], in experiment [16] and in experiment [17] was “inactive” throughout.

As to `O=C(O)c1ccccc1Nc1cccc(OCc2ccc3ccccc3n2)c1`, the activation in experiment [1] is -13.1%. In addition, the Potency entry in experiment [2], in experiment [3] and in experiment [10] was “inactive” in each case. In experiment [5], the Potency was 7.98 µM (active).

On to `CS(=O)(=O)c1ccc(-n2nc(C(F)(F)F)cc2-c2ccc(F)cc2)cc1`, for which the activation in [1] is -27.4% and -11.6%. Also, the Potency result in [2], in experiment [3], in experiment [9], in experiment [10] and in experiment [11] was “inactive” throughout.

Regarding `CCCCN(CC)c1nc(C)nc2c1c(C)cn2-c1c(C)cc(C)cc1C`, the activation in experiment [1] was 34.4% and -11%. For the same molecule, the Potency result in [2], in experiment [3], in experiment [5], in [9] and in experiment [11] was “inactive” each time. In addition, the Potency in [10] is 1.26 µM (active) and 12.6 µM (active).

Turning to `O=NN(CCCl)C(=O)NCCCl`, the activation in experiment [1] is -1.09% and 45.2%. The Potency result in experiment [2], in experiment [3], in experiment [12], in experiment [13], in [14] and in [16] was “inactive” in each case. Besides, the Potency entry in experiment [17] was “inactive”. In addition, the Potency is 15.8 µM (active) in experiment [4], 12.7 µM (active) in experiment [6] and 22.5 µM (active) in experiment [8]. Also, the viability in experiment [18] was 104%.

Regarding `Cc1[nH]c(=O)c(C#N)cc1-c1ccncc1`, in [1], the activation was 7.4% and -9.21% and 7.59%. Also, the Potency result in experiment [2], in experiment [3], in experiment [4], in experiment [6], in experiment [7] and in experiment [12] was “inactive” in each case. In addition, the Potency result in experiment [13], in experiment [14], in experiment [15] and in experiment [16] was “inactive” each time. Further, the viability in experiment [18] is 118%.

Consider `CN(C)C(=O)/N=N/C(=O)N(C)C`, for which, in [1], the activation is -3.88%. For the same molecule, the Potency entry in [2], in experiment [3] and in experiment [5] was “inactive” in each case. Moreover, the Potency in [7] is 12.7 µM (active).

Take `Cc1cc(Cn2cnc3c2C[C@@H](C(=O)O)N(C(=O)C(c2ccccc2)c2ccccc2)C3)ccc1N`: the activation in [1] is -13.9%. Moreover, the Potency entry in [2], in [3], in experiment [4] and in experiment [7] was “inactive” in each case.

Take `CNS(=O)(=O)CCc1ccc2[nH]cc(C3CCN(C)CC3)c2c1`: in experiment [1], the activation is 13.4% [middle of 4 runs]. The Potency entry in [2], in experiment [3], in experiment [9], in [10] and in experiment [11] was “inactive” throughout.

In the case of `CN(C)CCC(c1ccccc1)c1ccccn1` (configuration not stated), the activation in experiment [1] is -2.82% and -9.55% and -25.6%. Also, the Potency entry in [2], in experiment [3], in experiment [9], in experiment [10] and in [11] was “inactive” each time.

Consider `N.N.N.N.N.N.N.N.N.N.N.N.N.N.O.O.[Ru+4].[Ru+5].[Ru+5]`, for which the activation in [1] was 4.58%. Further, the Potency result in experiment [2], in experiment [3], in experiment [4], in experiment [5] and in [8] was “inactive” each time.

Regarding `O=c1ccc2c(OCCCCc3ccccc3)c3ccoc3cc2o1`, the activation in [1] is -37.4%. In addition, the Potency entry in experiment [2] and in experiment [3] was “inactive” in each case. The Potency in [5] is 1.12 µM (active); in experiment [6], 12.6 µM (active).

As for `O=C(O)CCc1nc(-c2ccccc2)c(-c2ccccc2)o1`, in experiment [1], the activation is -3.34% and -25.4%. For the same molecule, the Potency result in [2], in experiment [3], in [9], in experiment [10] and in experiment [11] was “inactive” each time.

Consider `CC(C(O)c1ccc(O)cc1)N1CCC(Cc2ccccc2)CC1` (configuration not stated), for which the activation in [1] was -5.02% and -1% and -19.5%. In addition, the Potency result in [2], in [3], in experiment [9], in experiment [10] and in experiment [11] was “inactive” throughout.

Regarding `O=c1c(O)c(-c2cc(O)c(O)c(O)c2)oc2cc(O)cc(O)c12`, the activation in experiment [1] was -9.12% and -2.85%. Besides, the Potency entry in [2], in experiment [3], in [5], in experiment [7], in [12] and in experiment [14] was “inactive” each time. The Potency entry in [15], in [16] and in experiment [17] was “inactive” throughout. For the same molecule, the Potency in [6] was 5.65 µM (active).

The term viability denotes a read-out of living cells in per cent, often relative to untreated cells.
